Among all 52,000 sequences or so, about 210 (0.4%) were called active. This is one part of a sample in which actives are shown more often than they occur.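 Rule for the calls: active = gene whose silencing raises cell survival under the drug, median off-target-corrected z-score across its silencing RNAs 2 or more; inactive = the rest.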

This passage reports z-score results from PubChem BioAssay AID1347423 (Functional Genomics Laboratory (NCATS/FGL), 2020).

This experiment in a line: Resistance to Poly (ADP-Ribose) Polymerase inhibitor: Gene Identification via Genome-wide siRNA Screen. Particulars: mouse BRCA2 R2336H ES cells, olaparib, CellTiter-Glo viability; active compounds read high. A digest of the protocol:
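Mouse BRCA2 R2336H ES cells were reverse-transfected with siRNA (20 nM final), treated at 48 h with 500 nM olaparib, and read by CellTiter-Glo after 72 h. Scores: MAD-based z per siRNA, median per gene, seed off-target correction.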
On to GCCCAUAACAAAACAUCUATT against Mcpt5, for which the z-score is 1.1 (inactive). For “CCAAUUCUCGAAUCAUUGCTT against Olfr561”, the z-score is -0.382 (inactive).

Turning to CCUGAAUUACCUCAUAUAUTT against Stat5b, the z-score is 0.922 (inactive).

Regarding CCUGCCUUUUCCUAAUGAATT against Ovca2, the z-score was 0.573 (inactive).

For the sequence “GGAAGACCGUACUAUGUUUTT against Gtl2”, the z-score is -2.38 (inactive). For GGAGGUCGCUUCCUAUUACTT against Tat the value was 1.26 (active); for GGAGAUCGUGCAAUUCAUUTT against Rasl2-9, -0.53 (inactive). As for “GGAAAUAUGAUCCAUCCUGTT against Zfp282”, the z-score was 1.65 (inactive). CCGGGUGCUGUUCUAUAAGTT against Pecam1: the z-score was 0.0651 (inactive). Regarding UCUGGAGUCUUAUCAAGGATT against 2210020M01Rik, the z-score was -0.752 (inactive). Turning to “CCAUCUACGUGGGACACAATT against Atp11a”, the z-score is -1.41 (inactive).

On to GGAAUGUGUUAUGGUGAUUTT against Mgl2, for which the z-score is -0.346 (inactive). Turning to “GGAGAUGGUUGGAUCAUUCTT against D10Ertd610e”, the z-score was 0.642 (inactive). The result for “GGUUGCUUGGAAUUAAAAGTT against Klhl1” reads 1.01 (active). For CCUGUUUACAAGGAAUUGATT against Itgb1 the value was 0.411 (inactive); for “CCGUGGGACCAGAGUUAAATT against Gm253”, 1.99 (inactive); for CCGUGCCAAUAGUUCUGCUTT against Dpp4, 0.286 (inactive). For GGGAAGUCACUGAAGCCUGTT against Akr7a5 the value was -0.538 (inactive); for “GGCCUUCUCUGACUUUCUGTT against D430030K24Rik”, 3.28 (active). As to CCUUCGAACUCGAAAAAUUTT against Olfr722, the z-score is 0.346 (inactive). The result for GGAUCCUUCAGCAUUCUUATT against Egr2 reads -0.406 (inactive); that for GCCUCACAACUCUUACACCTT against Ptprc, 0.888 (inactive). On to GGAGUUGAUCAAGACAGAGTT against S100a5, for which the z-score is -0.443 (inactive). Take GGUACUAAACACCAACUCCTT against B230315M08Rik: the z-score was 1.28 (active). With GGCAUAACUGAUCAUACGCTT against Foxp3, the z-score was 1.06 (inactive). For AUGUGAUAGUGCCCAGCCUTT against Olfr884, the z-score is 1.48 (inactive). For “GGAGAUGUGUGCUAUGUGGTT against Gzmb” the value was -1.14 (inactive); for GCGUGCAGCCCUCAAUGAATT against Ppp2r5b, 1.44 (active).
